Source: the supplement of paper PMC9794691

Test system: PC9
Assay: area under confluence curve of compound monotherapy; compare to DMSO control AUC of the same experiment (AUC (confluence x time, arbitrary))
Details: 10 nM; DMSO control AUC in same experiment: 18385
Description: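 compare to DMSO control AUC of the same experiment; Monotherapy arm of the osimertinib DTP screen: EGFR-mutant NSCLC cells were treated with the test compound alone at a fixed dose (highest dose with <50% inhibition of parental cells, or 1 uM), then switched to drug-free medium at the DTP stage. IncuCyte confluence was tracked and AUC computed in Prism. AUC scale depends on experiment duration, so each row carries the same-experiment DMSO control AUC (monotherapy activity = DMSO AUC minus monotherapy AUC). The monotherapy value is shared between screen formats.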

SMILES | area under confluence curve
Cc1nc(-c2nc(-c3ccc(OC(F)(F)F)cc3)no2)nn1Cc1cccc(N2CCC(S(C)(=O)=O)CC2)c1 | 18100

Same assay, conditions: 10 nM; DMSO control AUC in same experiment: 19076

SMILES | area under confluence curve
Cc1nc(-c2nc(-c3ccc(OC(F)(F)F)cc3)no2)nn1Cc1cccc(N2CCC(S(C)(=O)=O)CC2)c1 | 18900

Same assay, conditions: 1000 nM; DMSO control AUC in same experiment: 21594

SMILES | area under confluence curve
O=C([C@@H](Cc1cccc(C(F)(F)F)c1)NS(=O)(=O)c1cc(F)c2c(c1)CCNC2)N1CCCC1 | 20800

Same assay, conditions: 1000 nM; DMSO control AUC in same experiment: 22064

SMILES | area under confluence curve
CCc1cc2c(cc1N1CCC(N3CCOCC3)CC1)C(C)(C)c1[nH]c3cc(C#N)ccc3c1C2=O [Alectinib] | 16200

Same assay, conditions: 1000 nM; DMSO control AUC in same experiment: 27958

SMILES | area under confluence curve
CN1CCN(c2nc(C3=C(c4c[nH]c5ccccc45)C(=O)NC3=O)c3ccccc3n2)CC1 [Sotrastaurin] | 27000

Same assay, conditions: 1000 nM; DMSO control AUC in same experiment: 28684

SMILES | area under confluence curve
COc1cc2nc(C)nc(N[C@H](C)c3cc(N)cc(C(F)(F)F)c3)c2cc1O[C@H]1CCOC1 | 28300

Same assay, conditions: 1000 nM; DMSO control AUC in same experiment: 29345

SMILES | area under confluence curve
CS(=O)(=O)CCNCc1ccc(-c2ccc3ncnc(Nc4ccc(OCc5cccc(F)c5)c(Cl)c4)c3c2)o1 [Lapatinib] | 20900

Same assay, conditions: 1000 nM; DMSO control AUC in same experiment: 30578

SMILES | area under confluence curve
Cc1[nH]nc(C(F)(F)F)c1Cc1sc2c(c1C(=O)N1C[C@](C)(O)CO1)c(=O)n(C)c(=O)n2C(C)C | 30100
Cc1nc2nc(C)c(O[C@@H]3CCN(c4ccc(-c5ccc(CN6CCOCC6)nn5)cc4)C3)c(C)n2n1 | 30800

Same assay, conditions: 1000 nM; DMSO control AUC in same experiment: 30580

SMILES | area under confluence curve
CS(=O)(=O)N1CCN(Cc2cc3nc(-c4cccc5[nH]ncc45)nc(N4CCOCC4)c3s2)CC1 | 24700
